FBPA Giardia inh: blocks Giardia fructose-bisphosphate aldolase activity | A8B2U2 | purified Giardia FBPA | Potency, µM (doses to about 59.6 µM), for inactives: at the highest dose activity, negative = inhibition, actives largely listed as inhibitors | actives 0.71% (n = 290,000) | AID 2451; note: potency is the fitted concentration of half-maximal effect; nearly all actives have a fitted effect of over 55% in size
Target sequence (A8B2U2 whole entry, looked up): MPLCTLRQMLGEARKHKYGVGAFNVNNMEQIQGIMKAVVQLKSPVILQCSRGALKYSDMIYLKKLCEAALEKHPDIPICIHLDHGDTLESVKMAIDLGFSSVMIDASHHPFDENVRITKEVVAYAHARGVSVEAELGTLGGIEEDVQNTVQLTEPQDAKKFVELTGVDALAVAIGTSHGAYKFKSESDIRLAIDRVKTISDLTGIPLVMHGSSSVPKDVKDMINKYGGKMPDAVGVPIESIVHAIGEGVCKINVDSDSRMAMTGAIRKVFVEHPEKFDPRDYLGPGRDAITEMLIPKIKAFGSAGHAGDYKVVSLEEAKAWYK
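Giardia FBPA (40 nM reagent) was preincubated 10 min at RT with compound (up to 57.5 uM final), then substrate plus GAPDH/TPI/NAD/arsenate coupling system with diaphorase/resazurin was added; resorufin fluorescence (525/598 nm) was read after 20 min.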
Vaccinia mCherry: vaccinia inhibition (mCherry reporter); actives 0.63% (n = 310,000); Potency, µM (series often up to 36.5 µM), for the others: top-dose activity change, negative = inhibition, hits mostly inhibitors; Vaccinia virus mCherry reporter infection, fluorescence; calls by dose curve; tested in A549 cells; note: potency is the fitted concentration of half-maximal effect; nearly all actives have a fitted effect of over 35% in size
HCMV inh: human cytomegalovirus inhibition | activity change, negative = inhibition, % at 57.5 µM | actives 4.5% (n = 410,000) | HFF cells, HCMV-luciferase reporter, 72 h; stronger effect = lower value | AID 1259415; in the data active = activity change below about -60%; inconclusive = no clear call, values can overlap the other calls; inactive = above about -39%
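Inhibition of viral replication was scored as loss of reporter luminescence in HFFs infected with HCMV-luciferase (MOI 1 PFU/cell) for 72 h; compounds tested at 2 doses, normalized to buffer and Salinomycin controls.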
HCV inhibitor: inhibitors of hepatitis C virus infection; actives 3.4% (n = 340,000); Potency, µM (series often up to 41.8 µM), inactives show at the highest dose activity change, negative = inhibition, usual class: inhibitors; Huh7.5.1 HCVcc-Cre infection, luciferase reporter, 44 h; AID 651820; note: potency is the fitted concentration of half-maximal effect
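Luciferase read-out (15 sec integration) after a 15 min room-temperature substrate step quantifies HCVcc-Cre infection. Cells, 1,000 per well, had compound added 4 h post-plating, then virus at ~0.5 moi, and were cultured 44 h.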
FMDV antiviral: foot and mouth disease virus antiviral activity; FMDV antiviral cell-based qHTS; Potency, µM (series often up to 57.9 µM), inactives show at the highest dose activity change, negative = inhibition, actives largely listed as inhibitors; actives 1.2% (n = 410,000); AID 1159524; calls by dose curve; tested in HEK293T cells; note: read-out not given here; potency is the fitted concentration of half-maximal effect; nearly all actives have a fitted effect of over 45% in size
Vaccinia Venus: vaccinia inhibition (Venus reporter) | Vaccinia virus Venus reporter expression, fluorescence | actives 0.46% (n = 330,000) | Potency, µM (top dose mostly 36.5 µM), without a hit: top-dose activity change, negative = inhibition, actives largely listed as inhibitors; calls by dose curve; tested in A549 cells; note: potency is the fitted concentration of half-maximal effect; nearly all actives have a fitted effect of over 30% in size
Numbers without * were called inactive; i = inactive; ? = inconclusive; / = no result shown; + = active, no number; ! = not confirmed by another sample; [ ] = dose if it differs, or a comment. An excerpt weighted towards active compounds, which were near 7.5% of everything screened. Unless noted, calls come from the whole dose curve; as a rule, active = well fitted curve in the direction sought with a large enough effect; inconclusive = small, poorly fitted or top-dose-only effect, or another doubt; inactive = no such curve, though single readings can be large; an effect the other way counts as inactive or inconclusive. % is set by controls: 0 for no effect and ±100 for the full control effect.

SMILES	FBPA Giardia inh	Vaccinia mCherry	HCMV inh	HCV inhibitor	FMDV antiviral	Vaccinia Venus
COc1ccc(-c2cc(C(F)(F)F)n3nc(C(=O)Nc4cc(C)ccc4C)cc3n2)cc1	/	-8%	15	/	-25%	3%
CN(Cc1ccccc1)C(=O)COC(=O)C1CCN(S(=O)(=O)c2ccc(Cl)c(C(F)(F)F)c2)CC1	/	i	-66*	-2%[8.37 µM]	-21%	2%
CCCC(Oc1ccc(Br)cc1)c1nc2c3cc(OC)c(OC)cc3nc(=S)n2[nH]1 (stereo not given)	6%	i	-86*	?	11%	0%
COc1cc(NC(=O)COc2ccc(-n3cnnn3)cc2)cc(OC)c1OC	/	i	-6	11µM*	?	-11%
Cc1ccc2cc(CN(Cc3ccc4c(c3)OCO4)Cc3nnnn3Cc3ccco3)c(=O)[nH]c2c1	2%	0%[1.46 µM]	?	16µM*!	1%	?
CCOc1ccccc1NC(=O)Nc1ccc2nc(N3CCN(C)CC3)cc(C)c2c1	/	?	-106*	/	23%	?
COc1cc(C2c3cc4c(cc3OC(NCc3ccccc3)C2C)OCO4)cc(OC)c1OC (stereo not given)	/	?	-80*	-9%	-18%	-28%
Cc1cccc(N(C(=O)c2snc(C(N)=O)c2N)C(C(=O)NC2CCCC2)c2ccco2)c1 (stereo not given)	-3%	-15%	15	?	3%	-3%
CCC(Cc1ccccc1)NS(=O)(=O)c1ccc2c(c1)NC(=O)C(C)S2 (stereo not given)	/	-5%[7.34 µM]	-86*	?	-16%	-8%[7.34 µM]
COc1ccccc1NC(=O)C(C)OC(=O)C1CC(=O)N(Cc2ccco2)C1 (stereo not given)	/	-12%	-18	/	0%	-11%
O=C(NCCCn1ccnc1)c1cc(-c2ccncc2)nc2ccccc12	6%	0%	-25	2%	-2%	0%
COc1cc(/C=C/c2ccnc3ccccc23)ccc1N(C)C	/	-23%	/	/	/	13%
Cc1cc(C(=O)CSc2nnnn2-c2ccccc2)c(C)n1-c1ccc2c(c1)OCO2	-10%	-12%	-3	?	-26%	-13%
OCCC1CN(Cc2cnc(-c3ccccc3)s2)CCN1C1CCCCC1 (stereo not given)	3%	i	?	-25%	-13%	-5%
CCN(CC)C1CCN(C(=O)c2ccc3nc(Cc4ccc(OC)cc4)oc3c2)C1 (stereo not given)	0%	/	-32	15%	-1%	/
CC(=O)c1cccc(OCC(=O)Nc2ccccc2N2CCOCC2)c1	/	/	0	?	-28%	/
CC1CCC2(CC1)NC(=O)N(NC(=O)c1cccs1)C2=O (stereo not given)	/	/	-5	15%	6%	/
CCOC(=O)c1cc(-c2ccccc2)n(-c2cccc(C(=O)Nc3ccc(OC)cc3)c2)c1C	/	1%	+	/	0%	-7%
CCC1CCCCN1C(=O)Cn1nc([N+](=O)[O-])c(Cl)c1C (stereo not given)	8%	i	-7	27%	-19%	-5%
CCOC1=CC(=O)N(CCN)C1	/	/	-5	/	/	/
CC[C@@H]1CCC[C@@H](O)[C@@H](C)C(=O)O[C@H](C)[C@@H](C)C/C=C(C)/C(OC)=C\C(=O)N(C)C([C@@H](C)CC)C(=O)N(C)[C@@H](C(C)C)C(=O)N(C)[C@@H](COC)C(=O)N2CCC[C@H]2C(=O)N(C)[C@@H](C(C)C)C(=O)N2CCC[C@H]2C(=O)O1 (stereo not given in full)	/	?	-102*	/	?	?
O=C(NCC1Cc2cccc(-c3cccnc3)c2O1)c1ccc2cc[nH]c2c1 (stereo not given)	/	i	/	/	1%	-15%
COc1ccc(N2CCN(C(c3ccc(C)cc3)c3nnnn3C(C)(C)C)CC2)cc1 (stereo not given)	/	i	/	/	/	-10%
O=C1NC(=O)C(c2cccs2)(c2cccs2)N1	?	i	-8	3%	3%	0%
COc1ccc(C)cc1S(=O)(=O)Nc1cccc(-c2ccc(N3CCCCCC3)nn2)c1	/	/	-18	10µM*	8%	/
SMILES	FBPA Giardia inh	Vaccinia mCherry	HCMV inh	HCV inhibitor	FMDV antiviral	Vaccinia Venus
Cc1nc(C)c(-c2csc(Nc3cccc(O)c3)n2)s1	-17%	?	38	25µM*	32%	-29%
O=C(CN1C(=O)COc2ccc(S(=O)(=O)Nc3ccccc3)cc21)NCc1ccccc1Cl	/	-12%	-106*	/	9%	-4%
COc1ccc(CNn2c(-c3cccs3)nc3ccccc3c2=O)cc1OC	1%	-15%	-70*	?	?	-2%
CCS(=O)(=O)c1nc(S(=O)(=O)c2ccc(Cl)cc2)c(N2CCN(C)CC2)s1	/	-2%[7.34 µM]	-77*	16%	0%	-8%[7.34 µM]
O=C(C1=C[C@@H](c2ccc(Br)cc2)C[C@@H](OCc2ccc(CO)cc2)O1)N1CCN(Cc2ccc3c(c2)OCO3)CC1	-4%	-14%	/	?	?	-26%
CCc1sc(NC(=O)C(C)C)nc1-c1ccccc1	-5%	i	-78*	-6%	-14%	-1%

Assay outcomes from PubChem.
